Screens deposited in PubChem by National Center for Advancing Translational Sciences (NCATS).
Compounds with a hit are over-represented: about 12% of the library has one in this group of screens.
Sm TGR block: qHTS Assay for the Inhibitors of Schistosoma Mansoni Peroxiredoxins. Schistosoma mansoni thioredoxin glutathione reductase (TGR), Q962Y6. purified TGR, DTNB reduction, TNB absorbance 405 nm. Potency, µM (series often up to 114 µM), hits mostly inhibitors. 3% of 360,000 active. AID 485364, 2010; further: nearly all actives have a fitted effect of over 60% in size
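Kinetic colorimetric format: TGR-catalysed, NADPH-driven DTNB reduction monitored via TNB absorbance. Enzyme dispensed at 20 nM; compound exposure 15 min at room temperature before reaction start.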
AmpC inh detg: qHTS Inhibitors of AmpC Beta-Lactamase (assay with detergent). P00811. AmpC hydrolysis of nitrocefin, absorbance 480 nm, 0.01% Triton. Potency, µM (doses to about 114 µM), hits mostly inhibitors. 0.041% of 370,000 active; further: nearly all actives have a fitted effect of over 25% in size
Target sequence (P00811 whole entry, looked up): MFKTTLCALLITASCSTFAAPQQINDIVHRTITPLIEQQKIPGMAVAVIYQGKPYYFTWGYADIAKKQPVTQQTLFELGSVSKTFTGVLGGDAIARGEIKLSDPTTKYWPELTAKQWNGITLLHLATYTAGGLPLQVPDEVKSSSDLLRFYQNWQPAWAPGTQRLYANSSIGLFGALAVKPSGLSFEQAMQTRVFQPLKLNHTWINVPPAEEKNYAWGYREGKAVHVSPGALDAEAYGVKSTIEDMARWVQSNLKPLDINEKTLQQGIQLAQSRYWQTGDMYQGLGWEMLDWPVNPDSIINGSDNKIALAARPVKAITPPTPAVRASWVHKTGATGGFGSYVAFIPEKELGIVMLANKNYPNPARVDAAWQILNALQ
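AmpC (5.3 nM in the dispensed reagent) in 20 mM phosphate pH 7.0 with 0.01% (detergent screen) or 0.0001% Triton X-100 was preincubated with compounds for 15 min at room temperature. Nitrocefin was then added from an 800 uM solution, and hydrolysis was followed at 480 nm.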
SARS PLpro yeast: qHTS of Yeast-based Assay for SARS-CoV PLP. S. cerevisiae expressing SARS-CoV PLpro, growth rescue. AID 485353, 2010. 0.19% of 330,000 active. Potency, µM (titrated, usually from 32.9 µM), actives largely listed as activators; calls by dose curve; further: nearly all actives have a fitted effect of over 55% in size
Pf growth 96h: Primary qHTS for delayed death inhibitors of the malarial parasite plastid, 96 hour incubation; P. falciparum luciferase reporter growth, 96 h; 6.9% of 320,000 active; Potency, µM (highest dose often 28.7 µM), most hits filed as inhibitors; AID 504834, 2011
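Compounds incubated with erythrocytes infected by luciferase-expressing P. falciparum (2% hematocrit, 0.05% parasitemia final) for 96 hours, 37 C in 5% CO2. Growth inhibition scored as decreased luciferase luminescence.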
AmpC no deterg: qHTS Inhibitors of AmpC Beta-Lactamase (assay without detergent) | P00811 | AmpC nitrocefin hydrolysis, absorbance 480 nm, 0.0001% Triton | Potency, µM (titrated, usually from 57.1 µM), hits mostly inhibitors | 0.52% of 330,000 active | AID 485341, 2010; further: nearly all actives have a fitted effect of over 20% in size
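AmpC (5.3 nM in the dispensed reagent) in 20 mM phosphate pH 7.0 with 0.01% (detergent screen) or 0.0001% Triton X-100 was preincubated with compounds for 15 min at room temperature. Nitrocefin was then added from an 800 uM solution, and hydrolysis was followed at 480 nm.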
Pf growth 48h: Primary qHTS for delayed death inhibitors of the malarial parasite plastid, 48 hour incubation. Potency, µM (series often up to 28.7 µM), usual class: inhibitors. 5.9% of 310,000 active. AID 504832, 2011. P. falciparum luciferase growth in erythrocytes, 48 h
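Compounds are pin-transferred into medium, infected erythrocytes (2% hematocrit, 0.1% parasitemia final) are added, and plates sit one parasite generation at 37 C in 5% CO2. Detection reagent is then added and luminescence measured.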
A number is an active result; n = inactive; u = inconclusive; x = not tested or not shown; [ ] = remark or other dose. Unless noted, the call rests on the fitted dose curve; in most records, active means well fitted curve in the direction sought with a large enough effect; inconclusive means small, poorly fitted or top-dose-only effect, or another doubt; inactive means no such curve, though single readings can be large; an effect the other way counts as inactive or inconclusive.

SMILES | Sm TGR block | AmpC inh detg | SARS PLpro yeast | Pf growth 96h | AmpC no deterg | Pf growth 48h
CCOc1ccc(-c2nc(CNC(=O)NC3CCCCC3)c(C)o2)cc1 | n | n | x | x | x | x
CC1Cc2cc(/C=C3/SC(=S)NC3=O)ccc2O1 (stereo unspecified) | n | n | n | n | n | n
CC(=O)NC(c1ccco1)c1cc(Cl)c2ccc(N3CCCCC3)nc2c1O (stereo unspecified) | 10µM | n | n | n | n | n
O=C(N/N=C/c1ccc(Br)s1)c1ccc([N+](=O)[O-])cc1 | n | n | n | n | n | 2.1µM
Cc1ccc(NCCCCO)cc1C | n | n | n | n | n | n
NC(=O)CSc1nc2ccccc2n1Cc1ccccc1 | n | n | n | n | n | 2.9µM
CN(C)CCNC(=O)c1ccc2c(=O)n(Cc3ccc(Cl)cc3)c(=S)[nH]c2c1 | 45µM | n | n | n | n | u
Cc1cc(C)n(-c2ccc(NN=C(C#N)C#N)cc2)n1 | 31.6µM | n | n | u | n | u
Cc1ccc(-c2nnn(CC(=O)N(CC3CCCO3)C(C(=O)NC3CCCC3)c3ccc(O)cc3)n2)o1 (stereo unspecified) | n | n | n | n | n | n
Cc1ccc(-c2nc(NC(=O)CSc3ncnc4sc5c(c34)CCC(C)C5)ns2)cc1 (stereo unspecified) | n | n | x | x | x | x
O=C(COC(=O)CNC(=O)c1ccccc1Cl)Nc1ccccc1Cl | n | n | n | n | n | n
COc1ccc(C)cc1N(CC(=O)NCCSCc1cccc(Cl)c1)S(C)(=O)=O | n | n | n | 11.7µM | n | n
Cc1ccccc1N/C(SCc1ccc(Cl)cc1)=C(/C#N)C(=O)NCc1ccco1 | n | n | n | u | n | u
COc1ccc(C2C(C(=O)Nc3ccccc3OC)=C(C)Nc3c(C(=O)Nc4ccccc4)cnn32)c(OC)c1 (stereo unspecified) | n | n | x | x | x | x
Cc1cncn1CCc1nc2c3ccccc3nc(SCC(=O)Nc3ccccc3F)n2n1 | n | n | x | x | x | x
OC1CCCN(Cc2cccc3ccccc23)C1 (stereo unspecified) | n | n | n | x | n | n
COc1cc([N+](=O)[O-])ccc1N | n | n | n | 9.28µM | n | n
CC(=O)Nc1ccc(SC[C@H](Cc2ccccc2)N2CCN(CC(C)C)CCC2=O)cc1 | u | n | n | 4.7µM | n | 7.4µM
Cc1ccc(CN(C(=O)c2ccccc2F)c2ccccn2)o1 | 44.7µM | n | x | x | x | x
O=C(Nc1cnc2ccccc2c1)c1cccc(-n2cnnn2)c1 | n | n | n | n[5.75 µM] | n | 0.12µM
CCn1c2ccccc2c2nnc(SCCCn3c(=O)[nH]c4ccccc43)nc21 | n | n | n | 2.3µM | n | 7.4µM
Cc1oc(-c2ccccc2F)nc1CS(=O)(=O)CC(=O)NCCCN1CCc2ccccc2C1 | n | u | n | 8.28µM | n | u
O=C(COC(=O)c1cc(S(=O)(=O)N2CCc3ccccc3C2)ccc1Cl)NCc1ccco1 | 18µM | u | n | n | n | x
Cc1ccc(CNC(=O)C(=O)NCCC2CCCCN2S(=O)(=O)c2ccccc2)cc1 (stereo unspecified) | n | n | n | u | n | n
CCOc1ccccc1N1CCN(C(=O)Cc2ccc(S(=O)(=O)N3CCOCC3)s2)CC1 | n | u | n | u | n | u
